# Assay results published in PubChem BioAssay.
# Where “and” joins values, the source holds several entries; their conditions need not be identical. Equal entries are not always repeated. Calls of active or inactive are those of the source.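 Rule for the calls, unless noted: active = inhibition at or above 50% relative to wild type and mutant plate controls; inactive = inhibition below 50%.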
# Columns and labels:
# [1] = inhibitors of TNFa-induced NFkB p65 translocation, primary screen, imaging, HUVEC, MLSMR starter and 10KST1 sets (AID 438;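 active = inhibition above 20% together with a positive visual image hit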;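 note: compound added about 3h40 before a 20 min TNFalpha stimulation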;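 for inhibition: signal is the nuclear over cytoplasmic p65 intensity ratio per well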); conditions: HUVEC TNFa-induced p65 nuclear translocation; cell count: measured here: nuclei count (cytotoxicity indicator), at 2.08 µM; inhibition: at 2 µM, stronger effect = higher value, 0% TNFa-plus-vehicle, 100% no-TNFa wells
# [2] = reduction of polyQ htt aggregates in cells – imaging, exon1htt(103Q)mCFP cells, high-content imaging, primary screen (AID 483;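 active = visual image review flags a hit and inhibition of aggregation exceeds 20%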;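 note: compound exposure lasted 3 days before fixation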;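 for nuclei count: percent of the per-plate median nuclei count of sample wells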); conditions: exon1htt(103Q)mCFP cell line, aggregate imaging, at 2 µM; inhibition of aggregation: stronger effect = higher value; nuclei count: measured here: cell count, toxicity
# [3] = endothelial E-selectin expression blockers – imaging, HUVEC, immunofluorescence, MLSMR starter and 10KST1 sets, primary screen (AID 487;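 active = visually confirmed hit in the image check and inhibition above 20%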;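 for inhibition: signal is fraction of cell area covered by stained E-selectin grains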;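 for nuclei count: 100% = median nuclei count of all wells on the same plate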); conditions: HUVEC TNFalpha-induced E-selectin immunofluorescence imaging, at 2 µM; inhibition: stronger effect = higher value; nuclei count: measured here: cell number, toxicity
# [4] = Primary imaging screen for DUSP6 inhibitors that restore phospho-Erk in transfected HeLa cells, chemical complementation (AID 609;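 active = compounds giving at least 50% inhibition in the cell-based MKP-3 phosphatase rescue imaging test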;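 for inhibition: phospho-Erk level distribution per well compared with pooled transfected vehicle control wells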); conditions: HeLa MKP-3 transfected, phospho-Erk imaging KS statistic, at 10 µM, cells stimulated with TPA for 15 min
# [5] = molecular target: Dual specificity protein phosphatase 6 (Homo sapiens) (UniProt Q16828); assay: as above; conditions: HeLa MKP-3 transfected, phospho-Erk imaging KS statistic; at 10 µM; stronger effect = higher value; cells stimulated with TPA for 15 min
# Chain of Dual specificity protein phosphatase 6 (Homo sapiens) (Q16828 whole entry, looked up): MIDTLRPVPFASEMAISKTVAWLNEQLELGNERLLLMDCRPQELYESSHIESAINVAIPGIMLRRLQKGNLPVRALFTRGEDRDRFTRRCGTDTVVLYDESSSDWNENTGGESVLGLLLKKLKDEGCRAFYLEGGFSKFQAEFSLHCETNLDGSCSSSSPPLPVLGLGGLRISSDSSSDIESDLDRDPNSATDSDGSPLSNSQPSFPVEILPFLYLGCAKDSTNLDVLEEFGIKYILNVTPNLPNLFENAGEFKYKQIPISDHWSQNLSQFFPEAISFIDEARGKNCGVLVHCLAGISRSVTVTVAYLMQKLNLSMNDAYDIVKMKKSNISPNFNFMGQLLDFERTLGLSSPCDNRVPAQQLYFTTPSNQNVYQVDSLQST
# [6] = molecular target: Voltage-gated potassium channel subunit beta-2 (Rattus norvegicus) (UniProt P62483); assay: inhibitors of rat Kvbeta2 reductase activity – biochemical, NADPH fluorescence, primary screen (AID 622;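 active = fluorescence slope higher than the sample average by over 3 SD, cut at about -0.22 in these data, passing the limit was not always enough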;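 note: slope of raw intensity against log time taken from 70 to 1610 s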); conditions: recombinant KvBeta, 4-cyanobenzaldehyde reduction, at 10 µM, stronger effect = higher value
# Chain of Voltage-gated potassium channel subunit beta-2 (Rattus norvegicus) (P62483 whole entry, looked up): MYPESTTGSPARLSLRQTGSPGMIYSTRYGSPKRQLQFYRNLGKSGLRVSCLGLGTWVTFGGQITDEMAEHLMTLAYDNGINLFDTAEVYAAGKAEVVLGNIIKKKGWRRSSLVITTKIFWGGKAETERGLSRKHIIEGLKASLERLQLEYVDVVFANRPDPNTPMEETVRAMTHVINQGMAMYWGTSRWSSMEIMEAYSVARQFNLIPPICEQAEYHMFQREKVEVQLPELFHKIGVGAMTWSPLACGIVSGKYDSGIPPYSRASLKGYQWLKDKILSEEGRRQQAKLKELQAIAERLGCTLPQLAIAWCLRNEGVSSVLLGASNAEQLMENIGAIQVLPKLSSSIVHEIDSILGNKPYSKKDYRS
# [7] = molecular target: Voltage-gated potassium channel subunit beta-2 (Rattus norvegicus) (UniProt P62483); assay: enhancers of rat Kvbeta2 NADPH turnover – biochemical, NADPH fluorescence, primary screen (AID 623;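 active = NADPH fluorescence slope more negative than the mean of all samples by about 3 SD, 99.7% confidence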;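 note: fluorescence intensity change per second fitted from 20 to 320 s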); conditions: Recombinant KvBeta, NADPH fluorescence decrease slope, 10 min; at 10 µM; stronger effect = lower value
# [8] = molecular target: Alpha-2C adrenergic receptor (Homo sapiens) (UniProt P18825); assay: compounds altering alpha2C-coupled GIRK flux – cell-based, HEK293 alpha2C/GIRK1/2, thallium flux, primary screen (AID 624;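 active = fluorescence slope after compound addition differing from the mean of all screened samples at 99.7% confidence, in either direction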;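 note: slope of fluorescence ratio to pre-addition baseline per second over 15 to 24 s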); conditions: thallium flux BTC fluorescence, at 10 µM, actives lie on both sides
# Chain of Alpha-2C adrenergic receptor (Homo sapiens) (P18825 whole entry, looked up): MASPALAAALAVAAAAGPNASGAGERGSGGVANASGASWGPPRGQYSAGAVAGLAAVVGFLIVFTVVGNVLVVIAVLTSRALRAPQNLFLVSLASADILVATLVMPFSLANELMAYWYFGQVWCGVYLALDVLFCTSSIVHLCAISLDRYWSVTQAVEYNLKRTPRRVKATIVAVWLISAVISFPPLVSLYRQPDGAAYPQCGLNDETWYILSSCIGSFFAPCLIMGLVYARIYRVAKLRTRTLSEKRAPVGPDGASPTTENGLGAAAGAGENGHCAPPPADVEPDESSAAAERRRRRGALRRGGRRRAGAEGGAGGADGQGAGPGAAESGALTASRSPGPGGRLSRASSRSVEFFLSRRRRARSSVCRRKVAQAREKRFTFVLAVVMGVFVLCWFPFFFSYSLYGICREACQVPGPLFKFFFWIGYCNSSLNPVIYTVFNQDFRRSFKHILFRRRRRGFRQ
# [9] = inhibitors of larval lipid processing in zebrafish, primary screen, whole organism, PED6 fluorescence, gall bladder and intestine (AID 686;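 active = a full or partial loss of lipid-probe fluorescence in the fish gall bladder, intestine or both, judged by eye; inactive = no fluorescence loss, or compound toxic to the fish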;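 note: larvae 5 to 7 days old with five fish per well; signal comes from phospholipase A2 cleavage of quenched PED6 carried via bile; overnight exposure to compound and PED6 before scoring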); conditions: Zebrafish larvae PED6 lipid processing, fluorescence scoring; screened at 20 µM (by protocol)
# [10] = loss of swimming-algae plug formation – whole organism, Chlamydomonas reinhardtii, WT vs cilia-less mutant, absorbance, 96-well, primary screen (AID 463189); conditions: Chlamydomonas reinhardtii gravitaxis, OD600 absorbance, 2 days; at 10 µM; stronger effect = higher value;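 note: 0% = wild type cc124 cells in DMSO and 100% = ciliumless bld1 mutant cells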
# [11] = blockers of RIG-like receptor reporter activation – cell-based, Sendai virus stimulus, luciferase, 10K MLSCN set, TLR/RLR signaling modifier project, primary screen (AID 602276;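 active = inhibition at or above 50% at 10 µM; inactive = inhibition below 50%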;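 note: firefly luciferase from ISG56 promoter only with Renilla not read in this screen; 0% = Sendai virus plus DMSO and 100% = medium plus DMSO without virus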); conditions: HEK293 RL24 IRF3 luciferase reporter, at 10 µM, stronger effect = higher value
# [12] = TLR3 IRF3 reporter activation blockers – cell-based, poly I:C stimulus, luciferase, 10K MLSCN set, primary screen (AID 602277;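 active = inhibition of the reporter signal at or above 50%; inactive = inhibition below 50%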); conditions: HEK293-TLR3 RL24 IRF3 luciferase reporter, at 10 µM, stronger effect = higher value
# [13] = measured here: cell density z-score
# [14] = measured here: nuclear c-Myc green intensity z-score
# [15] = measured here: nuclear pErk red intensity z-score, stronger effect = higher value
SMILES,cell count [1],inhibition [1],inhibition of aggregation [2],nuclei count [2],inhibition [3],nuclei count [3],"z-score [4, 13]","z-score [4, 14]","z-score [4, 15]",inhibition [5],fluorescence slope [6],NADPH fluorescence slope [7],slope [8],outcome [9],inhibition [10],inhibition [11],inhibition [12]
CCN(CC)S(=O)(=O)c1cccc2c(N(C)C)cccc12,503,-2.1% (inactive),14.8% (inactive),95.3%,-84.9% (inactive),128%,0.324,-0.162,1.65,0.671% (inactive),-0.177 (active),-1.3e-05 (inactive),0.00311 (inactive),inactive,25.1% (inactive),-4.35% (inactive),-4.09% (inactive)
O=C(/C=C/c1ccccc1)c1ccccc1,614,-6.5% (inactive),-4.6% (inactive),98.3%,-56.5% (inactive),113%,0.266,0.631,0.428,23.2% (inactive),-0.452 (inactive),-2.2e-05 (inactive),0.0047 (inactive),inactive,21.2% (inactive),-12.6% (inactive),-54.9% (inactive)
Cc1nnc2n(Cc3ccccc3)c(=O)c3c4c(sc3n12)COC(C(C)C)C4 (stereo unspecified),511,9.8% (inactive),29.9% (inactive),80.8%,-54.8% (inactive),118%,0.665,-0.394,-1.52,-1.12% (inactive),-0.46 (inactive),-0.000365 (inactive),0.00653 (inactive),inactive,146% (active),11.6% (inactive),3.4% (inactive)
Cc1cc(NC(=O)C2=C(O)c3ccccc3S(=O)(=O)N2C)no1,693,-7.5% (inactive),9.1% (inactive),108%,-39.3% (inactive),120%,0.515,0.415,0.569,7.39% (inactive),-0.538 (inactive),-2.2e-05 (inactive),0.00444 (inactive),inactive,-6.68% (inactive),12.9% (inactive),25.5% (inactive)
CC(C)C1Cc2c(C#N)c(N)sc(=S)c2CO1 (stereo unspecified),487,4.7% (inactive),2.2% (inactive),102%,-98.3% (inactive),146%,1.33,-0.895,0.775,14% (inactive),-0.291 (inactive),1.2e-05 (inactive),0.0021 (inactive),inactive,27.2% (inactive),-3.04% (inactive),12.1% (inactive)
COc1ccc2c(c1OC)C(=O)O[C@@H]2[C@H]1c2c(cc3c(c2OC)OCO3)CCN1C,567,1.8% (inactive),0.2% (inactive),97.2%,-22.4% (inactive),112%,0.15,-0.163,-0.0552,23.4% (inactive),-0.46 (inactive),-6.4e-05 (inactive),0.00541 (inactive),inactive,-5.91% (inactive) and 3.65% (inactive),0.328% (inactive),32.2% (inactive)
O=C1NC(c2cccs2)Nc2ccccc21 (stereo unspecified),600,-16.1% (inactive),14.1% (inactive),130%,-3.3% (inactive),140%,-1.25,-1.7,1.79,1.12% (inactive),-0.292 (inactive),-3.3e-05 (inactive),0.00756 (inactive),inactive,15.5% (inactive),-3% (inactive),0.34% (inactive)
CCN(CC)CCOC(=O)C1(C2CCCCC2)CCCCC1,520,-11.3% (inactive),17.1% (inactive),96%,-57.3% (inactive),118%,-0.235,-0.682,1.64,-6.41% (inactive),-0.494 (inactive),-5.1e-05 (inactive),0.00415 (inactive),inactive,-2.13% (inactive) and -31% (inactive),10.2% (inactive),38.4% (inactive)
CCCCCC(=O)O[C@]1(C(C)=O)CC[C@H]2[C@@H]3CCC4=CC(=O)CC[C@]4(C)[C@H]3CC[C@@]21C,601,-6.9% (inactive),2.3% (inactive),104%,-58.2% (inactive),122%,-1.27,-0.399,1.24,13.3% (inactive),-0.444 (inactive),-6.6e-05 (inactive),0.00545 (inactive),inactive,3.11% (inactive),0.124% (inactive),48% (inactive)
NS(=O)(=O)c1cc2c(cc1Cl)NC=NS2(=O)=O,531,-6.4% (inactive),-4.4% (inactive),92.2%,13.8% (inactive),108%,0.808,0.404,-1.03,23.2% (inactive),-0.492 (inactive),-0.000201 (active),0.00527 (inactive),inactive,11.8% (inactive) and 7.71% (inactive),-14.2% (inactive),-10.5% (inactive)
CC(C)(Oc1ccc(CCNC(=O)c2ccc(Cl)cc2)cc1)C(=O)O,649,-3% (inactive),5.2% (inactive),107%,-101% (inactive),135%,-0.113,-1.08,-0.613,15.3% (inactive),-0.452 (inactive),-4.1e-05 (inactive),0.00448 (inactive),inactive,39.4% (inactive),9.06% (inactive),22.2% (inactive)
CO[C@H]1C[C@@H]2CC[C@@H](C)[C@@](O)(O2)C(=O)C(=O)N2CCCC[C@H]2C(=O)O[C@H]([C@H](C)C[C@@H]2CC[C@@H](O)[C@H](OC)C2)CC(=O)[C@H](C)C=C(C)[C@@H](O)[C@@H](OC)C(=O)[C@H](C)C[C@H](C)C=CC=CC=C1C,629,-23.5% (inactive),3.4% (inactive),97%,-63% (inactive),106%,0.947,0.453,0.871,19.2% (inactive),-0.462 (inactive),-3.4e-05 (inactive),0.00536 (inactive),inactive,44.3% (inactive),21.8% (inactive),43.8% (inactive)
CC(C)C[C@H](NC(=O)[C@@H]1O[C@H]1C(=O)O)C(=O)NCCCCN=C(N)N,565,1.2% (inactive),14.2% (inactive),93.3%,-70.2% (inactive),120%,0.0952,-0.437,0.847,3.45% (inactive),-0.492 (inactive),-4.3e-05 (inactive),0.00515 (inactive),inactive,9.72% (inactive),13.8% (inactive),45.3% (inactive)
CCN(CC)c1ccc2c(C)c(-c3ccc(N)cc3)c(=O)oc2c1,446,-5% (inactive),6.3% (inactive),98.2%,25% (inactive),149%,0.788,0.208,-0.594,-4.78% (inactive),-0.133 (active),0 (inactive),0.00526 (inactive),inactive,55.8% (active),-44% (inactive),-91% (inactive)
C[C@@H]1C[C@H]2[C@@H]3C[C@H](F)C4=CC(=O)C=C[C@]4(C)[C@@]3(F)[C@@H](O)C[C@]2(C)[C@@]1(O)C(=O)CO,647,-3.8% (inactive),-18.8% (inactive),42.3%,-111% (inactive),128%,-1.38,0.0959,0.878,9.37% (inactive),-0.535 (inactive),-3.8e-05 (inactive),0.00526 (inactive),inactive,-6.12% (inactive),-11.6% (inactive),33.6% (inactive)
C[C@]12CC[C@H]3[C@@H](CCC4=CC(=O)CC[C@@]43C)[C@@H]1CC[C@@H]2C(=O)CO,632,-0.8% (inactive),4.5% (inactive),37.5%,-114% (inactive),118%,-0.564,-1.57,-0.166,-2.46% (inactive),-0.521 (inactive),-1e-05 (inactive),0.00387 (inactive),inactive,-3.19% (inactive),1.11% (inactive),43.7% (inactive)
CCOC(=O)N1CCN(C(=O)c2cn(CC)c3cc(N4CCN(C)CC4)c(F)cc3c2=O)CC1,544,2.6% (inactive),15.1% (inactive),96%,-20.9% (inactive),121%,0.456,0.816,-1.34,-7.28% (inactive),-0.267 (inactive),1.3e-05 (inactive),0.00518 (inactive),inactive,15.7% (inactive),21.5% (inactive),21.4% (inactive)
CCOC(=O)c1ccc(-n2c(=O)[nH]c3ccccc3c2=O)cc1,443,-3.4% (inactive),7.1% (inactive),80%,-140% (inactive),136%,-0.719,-0.246,0.316,11.4% (inactive),-0.415 (inactive),-5.7e-05 (inactive),0.00476 (inactive),inactive,9.26% (inactive),-16.9% (inactive),-29.3% (inactive)
